Data published in the supplement of paper PMC4894684.
Where a name gives a salt, the structure may show the parent alone. ± gives the standard deviation of the averaged measurements.

What follows are molecules tested on Toxoplasma gondii RH (in HFF) (assay: parasite growth relative to the screen mean (all compounds = 100%); higher = less inhibition of parasite growth). Settings: 5 µM; 72 h; oxygen 21 %.
Summary of the method: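 RH β-Gal–GFP Toxoplasma at MOI 1:5 was used to infect confluent human foreskin fibroblasts in 96-well plates within 2 h of pin-transferring compounds to 5 µM final. After 72 h at 21% O2, parasite number was determined by CPRG β-Gal assay against standard curves on the same plate. Growth is relative to the screen mean and averaged over two screens, with all compounds = 100%.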
`CCN(CC)CCOC(=O)c1cc(Cl)c(N)cc1OC` [SDZ 205-557 hydrochloride] gave a parasite growth of 105 ± 6.7%. For `Oc1cc2c(cc1O)CN(C(=S)NCCc1ccc(Cl)cc1)CCC2` [Capsazepine], the parasite growth was 150 ± 30%. `CC(C)[C@H](NS(=O)(=O)c1ccc(-c2ccc(Br)cc2)cc1)C(=O)O` gave a parasite growth of 130 ± 34%. `N#Cc1c(O)c2c(-c3ccc(-c4ccccc4O)cc3)csc2[nH]c1=O` was tested, and the parasite growth was 131 ± 14%. Molecule `CCOC(=O)C1=C(C)NC(=S)NC1c1cccc(O)c1` (centres undefined) [Monastrol] has a parasite growth of 126 ± 29%. `CCC(=O)OCN1C(=O)C=CC1=O` showed a parasite growth of 124 ± 12%. Work on `CCCCNc1c(C(=O)OCC)c(C)nc2c1cnn2CC` [Tracazolate hydrochloride] yielded a parasite growth of 109 ± 5.9%. For `O=C(O)CCC/C=C\C[C@@H]1CO[C@H](C(F)(F)F)O[C@@H]1c1ccccc1O`, the parasite growth was 102 ± 25%. Molecule `COc1ccc2cc([C@H](C)C(=O)O)ccc2c1` [Naproxen sodium] has a parasite growth of 89.9 ± 13%. `N#C/C(=C\c1ccc(O)c(O)c1)C(=O)NCc1ccccc1` showed a parasite growth of 148 ± 13%. In the case of `CCCCC#Cc1nc(NC)c2ncn([C@@H]3O[C@H](CO)[C@@H](O)[C@H]3O)c2n1`, the parasite growth is reported as 143 ± 8.2%. For `O=c1c(O)c(-c2ccc(O)cc2)oc2cc(O)cc(O)c12` [Kaempferol], the parasite growth was 155 ± 7.1%. In the case of `Nc1nc(Cl)nc2c1ncn2[C@@H]1O[C@H](CO)[C@@H](O)[C@@H]1F` [Clofarabine], the parasite growth is reported as 67.9 ± 2.8%. Molecule `CCC(NC(C)C)C(O)c1ccc(O)c2[nH]c(=O)ccc12` (centres undefined) [Procaterol hydrochloride] has a parasite growth of 132 ± 21%. In the case of `CC1=C(/C=C/C(C)=C/C=C/C(C)=C/C(=O)Nc2ccc(O)cc2)C(C)(C)CCC1` [Fenretinide], the parasite growth is reported as 38 ± 8.6%. `C[S+]([O-])c1ccc(-c2nc(-c3ccc(F)cc3)c(-c3ccncc3)[nH]2)cc1` (centres undefined) gave a parasite growth of 8.46 ± 12%. `CC(C)c1ccccc1S(=O)(=O)c1cc(N)c2ncccc2c1[N+](=O)[O-]` gave a parasite growth of 88.4 ± 2.1%. `COC(=O)c1c(-c2cc(OC)c(OC)c(OC)c2)c2ccnc(OCc3ncccn3)c2c(=O)n1Cc1ccnc(C)c1` [T 0156 hydrochloride] showed a parasite growth of 89.9 ± 14%. `CC1(C(=O)O)NCCc2cc(O)c(O)cc21` (centres undefined) [Salsolinol-1-carboxylic acid] was tested, and the parasite growth was 104 ± 22%. For `CCS(=O)(=O)N1CCC[C@@H]2CN3CCc4cc(OC)ccc4[C@@H]3C[C@@H]21`, the parasite growth was 125 ± 31%. With `CC1=C(CC(=O)O)c2cc(F)ccc2/C1=C\c1ccc([S+](C)[O-])cc1` (centres undefined) [Sulindac] the parasite growth was 183 ± 34%. `CCCCOC(=O)c1cc2c(cn1)[nH]c1ccccc12` was tested, and the parasite growth was 150 ± 37%. `CNC(=O)[C@@H](Cc1ccccc1)N(C)C(=O)[C@@H](Cc1ccc2ccccc2c1)N(C)C(=O)/C=C/CC(C)(C)N` [Tabimorelin] showed a parasite growth of 135 ± 20%. In the case of `O=C(OCCN1CCCCC1)c1c[nH]c2ccccc12`, the parasite growth is reported as 113 ± 7.7%.
